What all share (type): functional
The subject of assay [1] is Plasmodium falciparum. Nature of the assay: GSK_TCMDC: Inhibition of Plasmodium falciparum 3D7 in whole red blood cells, using parasite LDH activity as an index of growth. Test compounds present at 2uM.
Assay [2] relates to Plasmodium falciparum. Nature of the assay: GSK_TCMDC: Inhibition of Plasmodium falciparum Dd2 in whole red blood cells, using parasite LDH activity as an index of growth. Test compounds present at 2uM.
The subject of assay [3] is HepG2. Nature of the assay: GSK_TCMDC: Percent inhibition of human HepG2 cell line. Test compounds present at 10uM.

Turning to `COCCNCc1ccc(-c2cccc(CN(C(=O)NCCc3ccccc3)C3CCN(Cc4ccccc4)CC3)c2)cc1.O=C(O)C(F)(F)F`, the results for the Inhibition in assay [1], in assay [2] and in assay [3] were 88%, 90% and 25%, respectively.
With `Cn1nc(-c2cccc(CNCc3ccccc3)c2)c2cnc(NC3CCCC3)nc21`, the figures for the Inhibition in assay [1], in assay [2] and in assay [3] were 85%, 11% and 5%, respectively.
Turning to `CN1CCC(N2CCN(c3ccc4c(=O)nc(CCc5cccc(F)c5F)n(CC(=O)N(C)Cc5ccc(-c6ccc(C(F)(F)F)cc6)cc5)c4n3)CC2)CC1.O=C(O)C(O)C(O)C(=O)O`, the Inhibition (commonly the drop in the measured response relative to a control, in per cent) in assay [1] worked out at 100%; in assay [2] it was 99%; in assay [3] it was 15%.
As for `CC(C)N1CCN(C(CN2CCN(CCCOc3cccc4ccccc34)CC2)c2ccc(F)cc2)CC1.Cl` (stereo not given), the Inhibition in assay [1] came to 100%; in assay [2] it was 75%; in assay [3] it was 54%.
For the molecule `N#Cc1ccc(-c2ccc(C(=O)NCCCCN3CCC(c4ccc5c(c4OCc4ccccn4)CCCC5)CC3)cc2)cc1`, the Inhibition is 96% in assay [1], 39% in assay [2] and 37% in assay [3].
On the same counts, the results for `Cc1nc2ccccc2c(=O)n1NCc1ccc(Cl)c(Cl)c1` are 96%, 92% and 12%.
On the same counts, the results for `CNC(=O)c1cnc(Nc2ccc(N3CCN(C)CC3)c(C)c2)nc1NC.Cl` are 97%, 38% and 19%.
On the same counts, the results for `Cc1nc(-c2nc(NCc3ccncc3)ncc2-c2ccsc2)sc1C` are 91%, 83% and 8%.
For `O=C(Nc1ccc(Br)c(Cl)c1)c1cc([N+](=O)[O-])cc2cn[nH]c12`, the values for the Inhibition in assay [1], in assay [2] and in assay [3] were 99%, 63% and 49%, respectively.
On the same counts, the results for `O=C1COc2ccc(CNC3CCC(O)(CCc4ccnc5cc6c(cc45)OCCO6)CC3)nc2N1` (stereo not given) are 92%, 0% and 0%.
On the same counts, the results for `CCOc1ccc(C(=O)Nc2cc(Br)c3c(c2)CNCC3)cc1Br.Cl` are 96%, 21% and 18%.
On the same counts, the results for `CCCNCc1ccc(-c2ccc(CN(Cc3cnc(C)cn3)C(=O)/C=C/c3ccccc3C)cc2)nc1.O=C(O)C(F)(F)F` are 95%, 15% and 7%.
On to `Cc1ccc(S(=O)(=O)NC2CCN(c3ccnc4cc(Cl)ccc34)C2)cc1.O=C(O)C(F)(F)F` (stereo not given), for which the results for the Inhibition in assay [1], in assay [2] and in assay [3] were 99%, 90% and 21%, respectively.
On the same counts, the results for `CCCCCCN1CCC(NCc2ccc(Cl)cc2)CC1.O=C(O)C(F)(F)F` are 98%, 9% and 19%.
On the same counts, the results for `Cc1cccc2nc(-c3ccc(-c4ccc(C(=O)NCCc5cn(C)cn5)cc4)s3)[nH]c12` are 88%, 8% and 0%.
For `O=C(NCCN1CCOCC1)c1csc(C2CCCN(C(=O)c3ccc(O)c(-c4cc(Cl)cc(Cl)c4)c3)C2)n1` (stereo not given), the Inhibition is given as 97% in assay [1], 50% in assay [2] and 12% in assay [3].
On the same counts, the results for `Cc1cc(Nc2c(C(N)=O)cnc3cc(-c4ccoc4)ccc23)ccc1N1CCN(C)CC1.Cl` are 100%, 100% and 7%.
On the same counts, the results for `CCN(CC)CC(O)Cc1c2ccc([N+](=O)[O-])cc2nc2cc(OC)c(OC)cc12` (stereo not given) are 100%, 37% and 41%.
On the same counts, the results for `NC(=O)Nc1ccc2c(Nc3ccc(OCc4ccccc4)cc3)ncnc2c1` are 84%, 20% and 0%.
As to `Cl.NCc1ccc(-c2ccc3c(N)nccc3c2)cc1`, the Inhibition in assay [1] is recorded as 100%; in assay [2] it was 92%; in assay [3] it was 28%.
On the same counts, the results for `COc1ccc(-c2ccc3c(-c4ccc(F)cc4)cnc(N)c3c2)cn1` are 99%, 86% and 4%.
On the same counts, the results for `CCC(C)(C)c1ccc(OCC(O)CN2CCCCC2)c(C(C)(C)CC)c1` (stereo not given) are 91%, 26% and 14%.
On the same counts, the results for `Cc1cccc(C)c1C1CCN(CCCCNC(=O)c2cc3ccccc3[nH]2)CC1` are 90%, 18% and 46%.
`CC(ON1C(N)=NC(N)=NC1(C)C)c1ccccc1` (stereo not given): the Inhibition in assay [1] came out at 96%; in assay [2], 58%; in assay [3] it was 65%.
Consider `CCNc1cc(C(=O)NC(Cc2ccccc2)C(O)CNC(C)(C)CCCC(C)C)c(F)c(N2CCCS2(=O)=O)c1.O=CO` (stereo not given), for which the Inhibition was found to be 98% in assay [1], 97% in assay [2] and 0% in assay [3].
On the same counts, the results for `Cc1noc(C)c1-c1ccc(C(=C2CCCCCC2)c2ccc(O)cc2)cc1` are 100%, 96% and 0%.
On the same counts, the results for `CCCCCCNC(=O)C1Cc2c([nH]c3ccc(C)cc23)C2(CCN(CCc3ccccc3)CC2)N1` (stereo not given) are 85%, 24% and 31%.
On the same counts, the results for `Cc1ccc(C(=O)Nc2cccc(CN3CCCN(Cc4ccc(O)cc4)CC3)c2)s1.O=C(O)C(F)(F)F` are 90%, 23% and 17%.
Regarding `Cc1cccc(C)c1CNc1nc(N2CCOCC2)cc2c(C)c(C)[nH]c12.Cl`, the values for the Inhibition in assay [1], in assay [2] and in assay [3] were 92%, 64% and 51%, respectively.
On the same counts, the results for `O=S(=O)(c1cccc(C(F)(F)F)c1)N1CCC(CO)(Cc2cccc(C(F)(F)F)c2)CC1` are 100%, 79% and 3%.

Source of the values: ChEMBL document CHEMBL1157539, “Thousands of chemical starting points for antimalarial lead identification” (Nature, 2010).
